From PubChem
In the library only some 3.4% were active in any assay of this set; here they are far more common.
HSF1 inh = HSF1 inhibition | NIH3T3-HGL HSE-luciferase, MG132-induced, luminescence 8 h; hits give low values | hit rate 0.77% among 300,000 | activity change, negative = inhibition, % at 7.5 µM (by protocol) | AID 2098;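 active = more than half of replicate wells show activity change below -50%, luminescence cut by over half; inconclusive = some wells, but at most half, below -50%; inactive = no replicate well below -50%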;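 also: luciferase reports HSF-1 transcriptional activity via heat shock element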
esBAF inh = inhibitors of esBAF chromatin remodeling in mouse ES cells. hit rate 2% among 350,000. Bmi1-luciferase knock-in reporter, 24 h; 100% = twice the neutral-well signal. AID 602393. reporter increase, % at 12.5 µM; in the data active = activation above about 40%; inconclusive = no clear call, values can overlap the other calls;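 also: a rise in the Bmi1 reporter signal indicates esBAF inhibition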
HSF-1 act = increases HSF-1 driven luciferase reporter signal | NIH3T3-HGL HSF-1 luciferase reporter, MG132, 8 h; 100% = twice DMSO control signal | activation, % at 9 µM | hit rate 1.7% among 300,000;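 active = mean replicate activation of at least 50% with a set share of replicates each reaching 50%; inconclusive = only one of those two conditions met; inactive = mean below 50% and too few replicates reaching it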
Vif imaging = HIV Vif inhibition; hit rate 0.35% among 340,000; HEK293T cells, Vif self-association by quenched fluorescence, imaging, 24 h; inhibition, % at 7.49 µM; in the data active = inhibition above about 50%, passing the limit was not always enough; inconclusive = no clear call, values can overlap the other calls; inactive = below about 31%
Each line names hits and unclear results; the compound was inactive in the other large screens.

Cc1cc(NC(=O)CSc2nnc(C)c(=O)[nH]2)no1	Vif imaging 68.9
Cc1cc(NC(=S)N(Cc2ccc(Cl)cc2)Cc2ccc(C(=O)O)cc2)ccc1Cl	HSF-1 act 80.1
Cc1csc(SCC(=O)Nc2ccccc2)n1	none
CCn1nc(C)c(/C=N/NC(=O)c2ccoc2C)c1C	none
O=c1[nH]c(-c2ccc(O)cc2)nc2scc(-c3cccs3)c12	esBAF inh 61
Cc1cccc2cc3c(N)c(C#N)sc3nc12	HSF1 inh -54
CC1CC(C)CN(C(=O)c2ccc3c(c2)N(Cc2ccccc2)CCS3)C1 (configuration not stated)	HSF-1 act 64.0
NC(=O)c1ccccc1NC(=O)COc1ccc(Cl)cc1	esBAF inh inconclusive
CCCC#Cc1cnc2c(c1)C(=O)N([C@H](C)CO)C[C@H](C)[C@@H](CN(C)C(=O)c1ccccc1)O2	none (no result: HSF1 inh, HSF-1 act, Vif imaging)
Cc1cccc(N(C(=O)c2ccco2)C(C(=O)NC2CCCC2)c2cccnc2)c1C (configuration not stated)	HSF1 inh -79
OC[C@H]1[C@H](c2ccc(C#CC3(O)CCCC3)cc2)[C@H]2CN(Cc3cncnc3)CCCCN21	none (no result: HSF1 inh, HSF-1 act, Vif imaging)
COc1cccc(-c2csc(NC(C)=O)n2)c1	esBAF inh 77.6
COC(=O)[C@H]1[C@H](CO)[C@H]2Cn3c(ccc(-c4ccncc4)c3=O)[C@H]2N1Cc1ccccc1F	none (no result: HSF1 inh, HSF-1 act, Vif imaging)
O=C(NC1=NCCS1)c1ccc(C(F)(F)F)cc1	esBAF inh 53
O=C(Nc1ccc2c(c1)OCCO2)c1cc2sccc2n1Cc1ccc(F)cc1	none
COc1ccccc1C(=O)Nc1ccc2c(c1)C(=O)N(C)C[C@H](OC)[C@@H](C)CN(C)[C@H](C)CO2	none (no result: HSF1 inh, HSF-1 act, Vif imaging)
CO[C@H]1CN(C)C(=O)c2cc(NS(=O)(=O)c3ccccc3)ccc2OC[C@H](C)N(Cc2cccnc2)C[C@H]1C	none (no result: HSF1 inh, HSF-1 act, Vif imaging)
CCOc1ccc2nc(NC(=O)/C=C/c3ccc4c(c3)OCO4)sc2c1	none (no result: esBAF inh)
O=C(CCc1ccccc1)c1ccc2c(c1)OCCCO2	esBAF inh 76, HSF-1 act inconclusive
N#C/C(=C1\CCCN1)c1nc2ccccc2c(=O)[nH]1	none
O=C1c2ccccc2C(Nc2ccccc2)N1Cc1ccc2c(c1)OCO2 (configuration not stated)	none
Cc1ncoc1C(=O)N1CCCC(C(=O)c2cccc(OC(C)C)c2)C1 (configuration not stated)	none (no result: esBAF inh)
COc1ccc(-c2cc3nc[nH]c(=O)c3s2)cc1	none
O=C(NNC(=O)c1ccc2ccccc2c1O)NC1CCCCC1	none
CCC(=O)N1CCN(c2ccc(NC(=O)c3ccc([N+](=O)[O-])o3)cc2Cl)CC1	HSF-1 act 128, Vif imaging 66 (no result: esBAF inh)
COc1ccccc1C#Cc1ccc2c(c1)[C@H]1[C@H](CCN1C(=O)CN1CCOCC1)[C@H](CO)N2	none (no result: HSF1 inh, HSF-1 act, Vif imaging)
COc1ccc2cc(C3=CC(=O)CC(C)(C)C3=O)ccc2c1	esBAF inh 123.9 (no result: HSF1 inh, HSF-1 act)
O=C(C[C@H]1C=C[C@@H](NC(=O)Nc2ccc(F)cc2)[C@@H](CO)O1)NCCN1CCCC1	none (no result: HSF1 inh, HSF-1 act, Vif imaging)
CSc1ccccc1NC(=O)C1=CC(c2ccc(C)cc2)=NS(=O)(=O)N1C	HSF1 inh -56
C#CCn1cnc2c(cnn2-c2ccc(C)c(C)c2)c1=O	esBAF inh 66
COCCCn1c(SCC(=O)NC2CCCCC2)nc2ccccc2c1=O	none
COc1ccc(-c2csc(Nc3cccnc3)n2)cc1	none (no result: esBAF inh)
Cc1ccc(SCC(=O)c2ccc[nH]2)cc1	esBAF inh 61
CSc1cccc(-n2cc(-c3ccc4c(c3)OCO4)[nH]c2=O)c1	esBAF inh 45
COc1ccc(OC)c(NC(=O)CNC(c2ccccc2)c2ccccc2)c1	HSF-1 act 62
CC(=O)CCc1ccc(OCCCCn2cncn2)cc1	none
CC(C)NC(=O)Nc1ccc2c(c1)C(=O)N(C)[C@@H]1CC[C@H](CC(=O)NCC(F)(F)F)O[C@H]1CO2	none (no result: HSF1 inh, HSF-1 act, Vif imaging)
C[C@@H]1CN([C@@H](C)CO)C(=O)Cc2cc(N(C)C)ccc2O[C@H]1CN(C)S(=O)(=O)c1cn(C)cn1	none (no result: HSF1 inh, HSF-1 act, Vif imaging)
N/C(=N\OC(=O)C1CCCCC1)c1ccc(Br)cc1	esBAF inh 66, HSF-1 act 57
N#Cc1cccc(-c2ccc3c(c2)[C@@H]2[C@@H](CCN2S(=O)(=O)c2ccccc2F)[C@@H](CO)N3)c1	none (no result: HSF1 inh, HSF-1 act, Vif imaging)
